High-throughput results deposited in PubChem BioAssay by National Center for Advancing Translational Sciences (NCATS).
Only some compounds are listed: those with a hit (about 12% of all), similar ones and a draw of the others.
HP1b binding inh: HTS for Inhibitors of HP1-beta Chromodomain Interactions with Methylated Histone Tails; Potency, µM (series often up to 114 µM), hits mostly inhibitors; AlphaScreen HP1-beta / biotin-H3K9me3 peptide binding; 390,000 tested, 0.56% active; further: nearly all actives have a fitted effect of over 70% in size
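HP1-beta protein (50 nM final) preincubated 30 min at room temperature with biotinylated H3(1-18)K9me3 peptide (50 nM) in PBS pH 7.4, 0.01% Tween-20, then compound added for 30 min. AlphaScreen streptavidin donor/nickel chelate acceptor beads (10 ug/mL final), 30 min dark, luminescence read.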
G9a block: qHTS Assay for Inhibitors of Histone Lysine Methyltransferase G9a | Potency, µM (doses to about 102 µM), most hits filed as inhibitors | 350,000 tested, 8.8% active | G9a H3K9 monomethylation, AlphaScreen, 2 h; further: nearly all actives have a fitted effect of over 75% in size
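Chemiluminescent proximity detection of H3K9 monomethylation, read after 10 min bead incubation in the dark. Reaction: 20 nM G9a, 500 nM biotin-H3K9 peptide, 20 uM SAM cofactor, 2 h, room temperature, following 15 min enzyme-compound preincubation.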
Sfp PPTase inh: qHTS Assay for Inhibitors of Bacillus subtilis Sfp phosphopantetheinyl transferase (PPTase); Biochemical Sfp PPTase activity, qHTS; 310,000 tested, 3.5% active; Potency, µM, actives largely listed as inhibitors; 4'-phosphopantetheinyl transferase ffp (Bacillus subtilis), Q9F4F7;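 further: the enzyme is Sfp with the accession as filed and its product quenches rhodamine fluorescence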
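After 15 min at room temperature with compound, 15 nM Sfp received 5 uM rhodamine-CoA plus 12.5 uM BHQ-2-ybbR (50 mM Hepes pH 7.6, 10 mM MgCl2). Rate came from the fluorescence difference over 30 min, ex 525/em 598 nm.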
JMJD2A Tudor inh: qHTS Assay for Inhibitors of JMJD2A-Tudor Domain. Potency, µM (titrated, usually from 114 µM), actives largely listed as inhibitors. AID 504339, 2011. AlphaScreen JMJD2A-Tudor / H3K4me3 peptide binding. 390,000 tested, 4.4% active; further: nearly all actives have a fitted effect of over 50% in size
BAZ2B inh: qHTS Assay for Inhibitors of BAZ2B; Bromodomain adjacent to zinc finger domain protein 2B (Homo sapiens), Q9UIF8; Potency, µM (series often up to 114 µM), actives largely listed as inhibitors; 360,000 tested, 4.4% active; AID 504333, 2011; AlphaScreen BAZ2B-H3K14Ac peptide displacement; further: nearly all actives have a fitted effect of over 60% in size
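BAZ2B 50 nM plus b-H3(5-23)K14Ac 50 nM, PBS pH 7.4/0.01% Tween-20, 30 min RT; compound added (max 110 uM), 30 min RT; streptavidin donor/Ni-chelate acceptor beads 10 ug/mL final, 20 min dark; AlphaScreen read.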
Numbers stand for hits; [ ] = another dose, or the depositor's remark. The call rests on the fitted dose curve; in most records, active means well fitted curve in the direction sought with a large enough effect; inconclusive means small, poorly fitted or top-dose-only effect, or another doubt; inactive means no such curve, though single readings can be large; an effect the other way counts as inactive or inconclusive.

For CC1(C)Cc2c(C#N)c(NCc3ccco3)nc(-c3ccco3)c2CO1 the results were HP1b binding inh inactive, G9a block inconclusive, Sfp PPTase inh 3.5µM, JMJD2A Tudor inh inactive and BAZ2B inh inactive.
For O=C1N=c2ccccc2=C1c1sc(NS(=O)(=O)Cc2ccccc2)nc1O the results were HP1b binding inh inactive, G9a block inactive, Sfp PPTase inh inactive, JMJD2A Tudor inh inconclusive and BAZ2B inh inconclusive.
`FC(F)(F)Oc1ccc(Nc2nc(N3CCOCC3)nc(N3CCOCC3)n2)cc1` gave HP1b binding inh inactive, Sfp PPTase inh inactive, JMJD2A Tudor inh 18µM and BAZ2B inh inconclusive.
For CCCCCc1cc(=O)oc2c(C(CCN3CCCCC3)c3ccc4c(c3)OCO4)c(OC)cc(OC)c12 (stereo not given) the results were HP1b binding inh inactive, G9a block inactive[12.7 µM], Sfp PPTase inh 56µM, JMJD2A Tudor inh 45µM and BAZ2B inh inconclusive.
`O=C(COC(=O)c1ccc(O)cc1)Nc1ccc(S(=O)(=O)N2CCCC2)cc1` gave HP1b binding inh inactive and JMJD2A Tudor inh inactive.
For O=C(NCc1ccc(Cl)cc1)C(=O)NCC(c1cccs1)S(=O)(=O)c1ccc(Cl)cc1 (stereo not given) the results were HP1b binding inh inactive, G9a block inactive, JMJD2A Tudor inh inactive and BAZ2B inh inactive.
`COc1ccc(N2CCN(c3ncnc4onc(-c5ccc(F)cc5)c34)CC2)cc1` gave HP1b binding inh inactive, G9a block 17.8µM, JMJD2A Tudor inh inconclusive and BAZ2B inh inactive.
COc1ccc(-n2cc(-c3ccc4c(c3)OCO4)n(CC(=O)Nc3cccc(C)c3C)c2=O)c(OC)c1 was read as HP1b binding inh inactive, G9a block 5µM, JMJD2A Tudor inh inconclusive and BAZ2B inh inconclusive.
For CC(=O)c1ccc(S(=O)(=O)N2CCN(CC#N)CC2)cc1 the results were HP1b binding inh inactive, G9a block inconclusive, Sfp PPTase inh inactive, JMJD2A Tudor inh inactive and BAZ2B inh inactive.
Screening CC12C=C(/C=C/c3ccc(C(F)(F)F)cc3)C(C)(C1)C(c1ccc(C(F)(F)F)cc1)CC2=O (stereo not given) returned Sfp PPTase inh inactive.
`CC1Cc2ccccc2N1C(=O)COC(=O)CNC(=O)c1ccc(Br)o1` (stereo not given) gave HP1b binding inh inactive, G9a block inconclusive, Sfp PPTase inh inactive, JMJD2A Tudor inh inactive and BAZ2B inh inactive.
For CCCSc1nc2c(c(=O)[nH]c(=O)n2C)n1CC(O)COc1ccccc1 (stereo not given) the results were HP1b binding inh inactive, G9a block 50µM, Sfp PPTase inh inactive, JMJD2A Tudor inh inactive and BAZ2B inh inactive.
`CCCOc1ccc(CCCN=C(N)N)cc1Cl` gave HP1b binding inh inactive, G9a block inactive, Sfp PPTase inh inactive, JMJD2A Tudor inh inactive and BAZ2B inh inactive.
For COc1ccc(C(=O)NCC(=O)N2CCN(c3ncccn3)CC2)cc1OC the results were HP1b binding inh inactive, G9a block inactive[2.33 µM], JMJD2A Tudor inh inactive and BAZ2B inh inactive.
Screening C=CCNC(=O)c1ccc2c3n(nc2c1)-c1ccc(Cl)cc1CO3 returned HP1b binding inh inactive and JMJD2A Tudor inh inactive.
`CC1=NCC(C)c2c1[nH]c1ccccc21` (stereo not given) gave HP1b binding inh inconclusive, G9a block 12.6µM, Sfp PPTase inh inactive, JMJD2A Tudor inh inconclusive and BAZ2B inh inconclusive.
CCOC(=O)c1c(-c2cccs2)csc1NC(=O)CN(CC)CC was read as HP1b binding inh inactive, G9a block inactive[12.7 µM], Sfp PPTase inh inactive, JMJD2A Tudor inh inactive and BAZ2B inh inactive.
`Cc1cc(=O)[nH]c(N=N/C(=N/Nc2ccccc2C)c2ccccc2)n1` gave HP1b binding inh inconclusive, G9a block 28µM, Sfp PPTase inh inactive, JMJD2A Tudor inh inconclusive and BAZ2B inh inconclusive.
`Cc1c(NS(=O)(=O)c2cc(C(=O)OCC(=O)N3CCC(C)CC3)ccc2Cl)c(=O)n(-c2ccccc2)n1C` gave HP1b binding inh inactive, G9a block inactive, Sfp PPTase inh inactive, JMJD2A Tudor inh inactive and BAZ2B inh inactive.
For COc1ccccc1/C=C/C=N/n1c(-c2ccncc2)n[nH]c1=S the results were HP1b binding inh inactive, G9a block 1.3µM, Sfp PPTase inh inactive, JMJD2A Tudor inh 10µM and BAZ2B inh inconclusive.
`COc1ccc(NC(=O)CSc2ncn[nH]2)c([N+](=O)[O-])c1` gave HP1b binding inh inactive, G9a block inactive, Sfp PPTase inh inactive, JMJD2A Tudor inh inactive and BAZ2B inh inactive.
`COCCN1C(=O)c2oc3cc(C)c(C)cc3c(=O)c2C1c1cccc(O)c1` (stereo not given) gave HP1b binding inh inactive and JMJD2A Tudor inh inactive.
Screening O=C(Nc1nnc(SCc2ccc(F)cc2)s1)c1ccccn1 returned HP1b binding inh inactive, G9a block 50µM, Sfp PPTase inh inactive, JMJD2A Tudor inh 28µM and BAZ2B inh 25µM.
Screening O=C(NCCN1CCc2ccccc2C1)C1CCN(S(=O)(=O)N2CCC3(CC2)OCCO3)CC1 returned HP1b binding inh inactive, G9a block inactive[12.7 µM], Sfp PPTase inh inactive, JMJD2A Tudor inh inactive and BAZ2B inh inconclusive.
`COc1ccc2oc(C(=O)Nc3nc(-c4ccccn4)cs3)c(C)c2c1` gave HP1b binding inh inactive, G9a block 50.1µM, JMJD2A Tudor inh inactive and BAZ2B inh inactive.
For S=c1[nH]nc(-c2ccccc2)c2ccccc12 the results were HP1b binding inh inactive, G9a block inconclusive, Sfp PPTase inh inactive, JMJD2A Tudor inh inactive and BAZ2B inh inactive.
`CC(C)N1C(=O)CC(Nc2cccc3cccc(N)c23)C1=O` (stereo not given) gave HP1b binding inh inactive, G9a block 44.7µM, Sfp PPTase inh inactive, JMJD2A Tudor inh inconclusive and BAZ2B inh inconclusive.
`O=C(CN1CCN(c2ccc(Cl)cc2)CC1)Nc1ccc(F)cc1F` gave HP1b binding inh inactive, G9a block inactive, JMJD2A Tudor inh inactive and BAZ2B inh inactive.
For CN(C)S(=O)(=O)c1ccc(NC(=O)CN2CCCc3ccccc32)cc1 the results were HP1b binding inh inactive, G9a block 40µM, Sfp PPTase inh inactive, JMJD2A Tudor inh inconclusive and BAZ2B inh inconclusive.
For C#CCOCCOCCOCCNc1nc(N2CCOCC2)nc(N2CCN(C(=O)[C@H](CC(N)=O)n3cc([C@@H](N)C(C)C)nn3)CC2)n1 the results were HP1b binding inh inactive and JMJD2A Tudor inh inactive.
